Bioassay records as filed in PubChem.
G9a block – qHTS Assay for Inhibitors of Histone Lysine Methyltransferase G9a | G9a H3K9 monomethylation, AlphaScreen, 2 h | Potency, µM (titrated, usually from 102 µM), for the others: top-dose activity, negative = inhibition, usual class: inhibitors | 350,000 compounds, 8.8% hits | AID 504332, 2011; also: potency is read from the fitted curve at half-maximal effect; nearly all actives have a fitted effect of over 75% in size
Target sequence (Q96KQ7 913-1193 limits assumed): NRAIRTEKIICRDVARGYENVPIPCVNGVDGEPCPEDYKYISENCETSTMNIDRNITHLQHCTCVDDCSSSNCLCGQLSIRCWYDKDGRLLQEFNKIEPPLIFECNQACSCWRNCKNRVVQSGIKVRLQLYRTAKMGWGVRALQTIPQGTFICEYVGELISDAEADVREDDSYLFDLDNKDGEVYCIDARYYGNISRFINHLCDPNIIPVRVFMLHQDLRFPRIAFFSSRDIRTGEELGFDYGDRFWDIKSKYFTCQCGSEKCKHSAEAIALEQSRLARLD
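Signal arises when biotinylated H3K9 peptide, once monomethylated, bridges streptavidin donor and antibody-captured acceptor beads. Enzyme at 20 nM was preincubated 15 min with test compounds; peptide 500 nM and SAM 20 uM then reacted for 2 h.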
Tau ThT inhib – qHTS for Inhibitors of Tau Fibril Formation, Thioflavin T Binding; Potency, µM (top dose mostly 57.4 µM), for the others: top-dose activity, negative = inhibition, usual class: inhibitors; Microtubule-associated protein tau (Homo sapiens), P10636; 270,000 compounds, 2.1% hits; recombinant tau K18 P301L, heparin-induced fibrillization, ThT fluorescence; AID 1460, 2008; also: potency is read from the fitted curve at half-maximal effect; nearly all actives have a fitted effect of over 55% in size
Target sequence (P10636 561-689 P618L limits assumed): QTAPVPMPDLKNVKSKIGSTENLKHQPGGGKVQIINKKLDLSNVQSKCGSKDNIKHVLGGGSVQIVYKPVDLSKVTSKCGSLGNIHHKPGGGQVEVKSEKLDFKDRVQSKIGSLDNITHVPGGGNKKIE
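Using a mix of unlabeled (15 uM) and Alexa 594-labeled (0.24 uM) tau K18 P301L, heparin-triggered fibrillization over 6 hr at 37 C was scored by ThT fluorescence.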
Sfp inh – qHTS Assay for Inhibitors of Bacillus subtilis Sfp phosphopantetheinyl transferase (PPTase); 4'-phosphopantetheinyl transferase ffp (Bacillus subtilis), Q9F4F7; Biochemical Sfp PPTase activity, qHTS; Potency, µM, inactives show largest response in the series, negative = inhibition, actives largely listed as inhibitors; 310,000 compounds, 3.5% hits; AID 1490, 2009;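 also: the enzyme is Sfp with the accession as filed and its product quenches rhodamine fluorescence; potency is read from the fitted curve at half-maximal effect; 0% = enzyme reaction without inhibitor and -100% = no enzyme wells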
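With Hepes-Na pH 7.6 buffer containing 10 mM MgCl2, Sfp (15 nM) modified BHQ-2-YbbR (12.5 uM) using rhodamine-CoA (5 uM). Two reads 30 minutes apart at 525/598 nm yielded each well's rate.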
Tau fluor cs – Counterscreen qHTS for Inhibitors of Tau Fibril Formation, Fluorescence Polarization. 280,000 compounds, 0.93% hits. tau K18 P301L Alexa594 fluorescence, heparin fibrillization. Potency, µM (top dose mostly 57.7 µM), inactives show at the highest dose activity change, negative = decrease; also: potency is read from the fitted curve at half-maximal effect; nearly all actives have a fitted effect of over 55% in size
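Human K18 P301L tau (15 uM unlabeled plus 0.24 uM Alexa 594-labeled, final) in 100 mM sodium acetate pH 7 was mixed with compound and 20 uM heparin and incubated 6 hr at 37 C.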
Tau fibril FP – qHTS for Inhibitors of Tau Fibril Formation, Fluorescence Polarization | Microtubule-associated protein tau (Homo sapiens), P10636 | K18 P301L tau heparin fibrillization, Alexa594 FP, 6 h | Potency, µM (doses to about 57.7 µM), for inactives: at the highest dose activity, negative = inhibition, most hits filed as inhibitors | 280,000 compounds, 0.39% hits | AID 1468, 2008; also: potency is read from the fitted curve at half-maximal effect; nearly all actives have a fitted effect of over 55% in size
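Heparin (20 uM) drove fibril formation of recombinant tau K18 P301L, 15 uM unlabeled with 0.24 uM Alexa 594 label, for 6 hr at 37 C in 100 mM sodium acetate pH 7. Fluorescence polarization (555/632 nm) read 1 hr after 30 uM ThT.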
FBPA coupling cs – qHTS Assay for Inhibitors of Fructose-1,6-bisphosphate Aldolase from Giardia Lamblia: Coupling assay counterscreen; 290,000 compounds, 0.67% hits; coupling enzyme system counterscreen, AmpLite Red fluorescence; activity change, negative = inhibition, % at 58.2 µM, hits read low; in the data active = activity change below about -30%
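Coupling enzymes only (glyceraldehyde-3-phosphate) + compound, at 57.5 uM final, 10 min RT; add substrate/coupling/AmpLite Red mix, 20 min RT; fluorescence ex 525/em 598 nm. Actives flag coupling-system interference.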
Active calls of the source: *; [ ] = remark or other dose. Compounds with a hit are over-represented: about 11% of the library has one in this group of screens. Unless noted, calls follow the shape of the dose curve; as a rule, active = well fitted curve in the direction sought with a large enough effect; inconclusive = small, poorly fitted or top-dose-only effect, or another doubt; inactive = no such curve, though single readings can be large; an effect the other way counts as inactive or inconclusive. Unless noted, % is scaled to controls: 0 for no effect and ±100 for the full control effect.

Screening O=C1c2cccc3cccc(c23)C(=O)N1c1ccc2ncccc2c1 returned G9a block 25.1µM*, Tau ThT inhib -15.6%, Sfp inh inconclusive, Tau fluor cs -6.4%, Tau fibril FP 10.4% and FBPA coupling cs 3.8.
`COc1ccccc1CNc1ccc2c(c1)CCC2` gave G9a block -9.5%[0.501 µM], Sfp inh 1.7% and FBPA coupling cs 0.3.
Screening CC1CCN(CCOc2ccc(Cl)c(Cl)c2)CC1 returned G9a block inconclusive, Tau ThT inhib 4.5%, Sfp inh 8.3%, Tau fluor cs 8.2%, Tau fibril FP -1.4% and FBPA coupling cs 1.0.
`Cc1ccc2nsnc2c1S(=O)(=O)Nc1cccc2cccnc12` gave Sfp inh 0.3% and FBPA coupling cs -20.4.
For COc1ccc(NS(=O)(=O)c2cccc(C(=O)N/N=C/c3ccc4c(c3)OCCO4)c2)cc1 the results were G9a block 3.6%[59 µM], Tau ThT inhib 11.5%, Sfp inh 15.8µM*, Tau fluor cs 10.8%, Tau fibril FP 6.6% and FBPA coupling cs 0.5.
CC1=CC(c2ccccc2)n2nc(N3C(=O)c4ccccc4C3=O)nc2N1 (centres undefined) was read as G9a block -2.3%[12.7 µM], Tau ThT inhib 3.2%, Sfp inh -7.7%, Tau fluor cs 3.2%, Tau fibril FP 1.5% and FBPA coupling cs -1.3.
For CC1Cc2ccccc2N1CC(=O)Nc1ccc(Cl)c(S(=O)(=O)N(C)C)c1 (centres undefined) the results were G9a block 28.2µM*, Tau ThT inhib -10.0%, Sfp inh 6.6%, Tau fluor cs inconclusive, Tau fibril FP 8.8% and FBPA coupling cs -0.4.
Cc1ccc2nc(/C(C#N)=C\c3ccc([N+](=O)[O-])o3)[nH]c2c1 was read as G9a block -9.8%, Tau ThT inhib 8.91µM*, Sfp inh 13.1%, Tau fluor cs 12.6µM*[quencher] and Tau fibril FP inconclusive.
`CCOc1ccc(-c2nn(CC(=O)NC3CCCC3)c3c2cnc2ccc(F)cc23)cc1` gave G9a block 19.2%[59 µM], Tau ThT inhib -15.4%, Tau fluor cs -0.6% and Tau fibril FP -2.1%.
`Cn1nc([N+](=O)[O-])nc1S(C)(=O)=O` gave G9a block 56.2µM*, Tau ThT inhib inconclusive, Sfp inh 10.5%, Tau fluor cs inconclusive, Tau fibril FP -5.3% and FBPA coupling cs -13.7.
CC(C)C(=O)Nc1ccc(NC(=S)NC(=O)c2ccc([N+](=O)[O-])cc2)cc1 was read as G9a block 22.0%[0.501 µM], Tau ThT inhib 7.08µM*, Sfp inh -0.8%, Tau fluor cs -28.3%, Tau fibril FP -1.8% and FBPA coupling cs -0.6.
`CCCOc1cccc(C2C(C(=O)c3ccc(C)o3)=C(O)C(=O)N2CCN2CCOCC2)c1` (centres undefined) gave G9a block 44.7µM*, Sfp inh 1.5% and FBPA coupling cs -0.3.
CCCCN(NC(C)=O)c1nc(Cl)nc(NC(C)C)n1 was read as G9a block 50.1µM*, Tau ThT inhib -13.5%, Sfp inh 15.3%, Tau fluor cs -8.8%, Tau fibril FP -0.7% and FBPA coupling cs 6.7.
C=CCN(C)CCCCCCOc1ccc(C(=O)c2ccc(Br)cc2)c(F)c1 was read as Sfp inh inconclusive and FBPA coupling cs -2.1.
